Experimental findings from PubChem BioAssay (Tox21) are described below.

Where “and” joins values, the source holds several entries; their conditions need not be identical. Identical values can stand only once. Inconclusive results are not listed. Where a structure was tested more than once in an assay, its records may differ in their call. Calls of active or inactive are those of the source. Unless noted, the call rests on the fitted dose curve.

The nature of experiment [1]: Caspase-3/7 induction in HepG2 cells by small molecules, qHTS cell viability counter screen (AID 1346981; active means well fitted curve in the direction sought with a large enough effect in the repeat runs; an effect the other way counts as inactive or inconclusive; further: series mostly up to about 92 µM; nearly all actives have a fitted effect of over 30% in size). In outline:
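Wild-type HepG2 cells, 2,000/well, settled 5 hr at 37 C, 5% CO2 before compound addition. Viability read by CellTiter-Fluor fluorescence, reagent added after 16 hr compound exposure, then 1 hr at 37C, in the same wells as the caspase read.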
Background: In qHTS, concentration-response curves come from the screen itself.

In experiment [2] the target is Nuclear receptor subfamily 1 group I member 2 (Homo sapiens) (UniProt O75469). In words: Human pregnane X receptor (PXR) small molecule agonists, qHTS assay (AID 1346982; active means well fitted curve in the direction sought with a large enough effect in the repeat runs; an effect the other way counts as inactive or inconclusive; further: nearly all actives have a fitted effect of over 35% in size; further: potency means the concentration at half of the fitted maximal effect). In short, it runs like this: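 PXR-Luc HepG2 reporter cells (CYP3A4-driven luciferase) in 5% charcoal-stripped FBS medium, plated 5 h before compound addition, then treated 24 h at 37C. Luciferase read by ONE-Glo luminescence after 30 min at room temperature.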

The target in experiment [3] is Acetylcholinesterase (Homo sapiens) (UniProt P22303). Briefly: Acetylcholinesterase (AChE) small molecule antagonists: colormetric cell-based qHTS assay (AID 1347395). Further: nearly all actives have a fitted effect of over 30% in size. In outline:
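Neuroblastoma line SH-SY5Y supplied the enzyme; cells were preincubated with compound for 30 min at 37 C and 5% CO2. Acetylthiocholine with DTNB was then added for 90 min at 37 C, and thiocholine was measured by colour.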

The target is the same in experiment [4]. Briefly: Acetylcholinesterase (AChE) small molecule antagonists: enzyme-based qHTS assay (AID 1347397). Further: nearly all actives have a fitted effect of over 55% in size. Further: potency means the concentration at half of the fitted maximal effect. Conditions: Potency: AChE enzyme activity inhibition. In short, it runs like this:
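Recombinant human AChE, dispensed at 50 mU/mL, was preincubated with Tox21 10K compounds or DMSO vehicle for 30 min at room temperature. DTNB plus acetylthiocholine was then added, and thiocholine was measured colorimetrically after a further 10 min.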

Experiment [5] has the same target. Briefly: Acetylcholinesterase (AChE) small molecule antagonists: fluorescence cell-based qHTS assay (AID 1347398). Further: nearly all actives have a fitted effect of over 50% in size. Further: potency means the concentration at half of the fitted maximal effect. Particulars: Potency: AChE activity. In short, it runs like this:
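Human SH-SY5Y cells were plated overnight at 37 C, exposed to compound for 30 min at 37 C, 5% CO2, then given acetylthiocholine plus Thiolite Green for 40 min at room temperature; thiocholine fluorescence (Ex/Em 490/520 nm) reports endogenous AChE activity.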

Experiment [6] shares this target. Briefly: Acetylcholinesterase (AChE) small molecule antagonists: enzyme-based qHTS assay with human liver microsomes (AID 1347399). Further: nearly all actives have a fitted effect of over 60% in size. Further: potency means the concentration at half of the fitted maximal effect. Particulars: Potency: qHTS inhibition. In outline: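 Recombinant human AChE (50 mU/mL in the enzyme mix) and human liver microsomes (0.25 mg/mL final) were preincubated with compound and NADPH (0.25 mg/mL final) for 30 min at 37 C. Acetylthiocholine/DTNB was then added; thiocholine was read colorimetrically after 10 min at room temperature.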

Experiment [7] addresses Cytochrome P450 2D6 (Homo sapiens) (UniProt P10635). Briefly: Cytochrome P450 Family 2 Subfamily D Member 6 (CYP2D6) small molecule antagonists: luciferase reporter qHTS assay (AID 1671196; active means well fitted curve in the direction sought with a large enough effect in the repeat runs; an effect the other way counts as inactive or inconclusive; further: nearly all actives have a fitted effect of over 50% in size; further: potency means the concentration at half of the fitted maximal effect). In outline:
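Cell-free P450-Glo system: CYP2D6 with proluciferin substrate was pre-incubated with compound for 10 min, then reacted with NADPH regeneration for 1 h at room temperature. Luciferin product was detected after 20 min, and data were reported as relative luminescence units.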
For orientation: Reporter assays use an easily measured gene product as a stand-in for the process of interest.

The target in experiment [8] is Nuclear receptor subfamily 1 group I member 2 (Rattus norvegicus) (UniProt Q9R1A7). Briefly: Rat pregnane X receptor (rPXR) activation by small molecules, qHTS assay (AID 1346983; active means well fitted curve in the direction sought with a large enough effect in the repeat runs; an effect the other way counts as inactive or inconclusive; further: nearly all actives have a fitted effect of over 20% in size). Particulars: rPXR luciferase reporter cells, One-Glo luminescence, 24 h; stronger effect = higher value. In short, it runs like this:
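Cell-based rPXR luciferase reporter assay, 2,000 cells per well, rested 5hr at 37 C before compound addition in DMSO, then 24 hr at 37 C. One-Glo reagent was added and luminescence read after 30 min at room temperature.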
On the % scale 0 is the no-effect control and ±100 the full control effect.

Nuclear receptor subfamily 1 group I member 2 (Homo sapiens), sequence (O75469 whole entry, looked up): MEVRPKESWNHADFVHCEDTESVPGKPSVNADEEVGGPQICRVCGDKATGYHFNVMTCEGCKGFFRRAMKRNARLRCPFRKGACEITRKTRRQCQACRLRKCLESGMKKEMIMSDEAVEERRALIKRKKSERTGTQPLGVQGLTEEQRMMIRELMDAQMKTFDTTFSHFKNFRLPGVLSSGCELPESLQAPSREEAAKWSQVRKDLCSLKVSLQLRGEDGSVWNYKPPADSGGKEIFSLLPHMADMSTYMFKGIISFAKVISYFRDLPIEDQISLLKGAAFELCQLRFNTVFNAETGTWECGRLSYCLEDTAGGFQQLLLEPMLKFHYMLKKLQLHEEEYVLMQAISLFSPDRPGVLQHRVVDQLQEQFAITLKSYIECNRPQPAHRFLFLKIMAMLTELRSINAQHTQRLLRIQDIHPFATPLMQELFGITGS
Acetylcholinesterase (Homo sapiens), sequence (P22303 whole entry, looked up): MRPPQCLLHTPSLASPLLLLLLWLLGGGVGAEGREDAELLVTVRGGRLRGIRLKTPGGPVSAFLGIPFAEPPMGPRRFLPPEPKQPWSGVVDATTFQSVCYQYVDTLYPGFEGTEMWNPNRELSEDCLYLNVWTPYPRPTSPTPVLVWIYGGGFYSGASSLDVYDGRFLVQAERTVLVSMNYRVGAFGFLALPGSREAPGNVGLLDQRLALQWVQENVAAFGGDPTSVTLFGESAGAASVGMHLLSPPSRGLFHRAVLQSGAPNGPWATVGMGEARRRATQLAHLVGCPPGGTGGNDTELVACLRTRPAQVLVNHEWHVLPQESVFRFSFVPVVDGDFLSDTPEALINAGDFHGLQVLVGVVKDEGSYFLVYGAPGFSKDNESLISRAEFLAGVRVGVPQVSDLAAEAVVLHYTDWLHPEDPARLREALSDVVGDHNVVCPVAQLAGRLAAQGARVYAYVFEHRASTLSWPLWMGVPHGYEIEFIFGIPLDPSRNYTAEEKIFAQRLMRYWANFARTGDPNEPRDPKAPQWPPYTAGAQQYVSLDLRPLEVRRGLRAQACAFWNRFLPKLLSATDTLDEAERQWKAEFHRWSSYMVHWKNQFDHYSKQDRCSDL
Cytochrome P450 2D6 (Homo sapiens), sequence (P10635 whole entry, looked up): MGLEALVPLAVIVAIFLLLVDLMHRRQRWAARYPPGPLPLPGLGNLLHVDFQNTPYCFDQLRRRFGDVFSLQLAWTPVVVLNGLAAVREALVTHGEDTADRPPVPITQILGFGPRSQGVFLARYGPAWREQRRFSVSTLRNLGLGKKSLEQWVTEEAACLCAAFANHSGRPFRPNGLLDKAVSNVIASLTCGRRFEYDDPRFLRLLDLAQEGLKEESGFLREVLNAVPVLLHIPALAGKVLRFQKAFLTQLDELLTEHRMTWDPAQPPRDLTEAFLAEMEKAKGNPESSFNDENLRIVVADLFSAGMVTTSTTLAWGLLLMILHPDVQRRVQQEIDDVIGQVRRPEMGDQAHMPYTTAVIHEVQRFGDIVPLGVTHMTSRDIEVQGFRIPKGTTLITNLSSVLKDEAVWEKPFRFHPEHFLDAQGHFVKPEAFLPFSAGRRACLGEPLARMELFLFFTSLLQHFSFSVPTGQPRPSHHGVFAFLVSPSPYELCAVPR
Nuclear receptor subfamily 1 group I member 2 (Rattus norvegicus), sequence (Q9R1A7 whole entry, looked up): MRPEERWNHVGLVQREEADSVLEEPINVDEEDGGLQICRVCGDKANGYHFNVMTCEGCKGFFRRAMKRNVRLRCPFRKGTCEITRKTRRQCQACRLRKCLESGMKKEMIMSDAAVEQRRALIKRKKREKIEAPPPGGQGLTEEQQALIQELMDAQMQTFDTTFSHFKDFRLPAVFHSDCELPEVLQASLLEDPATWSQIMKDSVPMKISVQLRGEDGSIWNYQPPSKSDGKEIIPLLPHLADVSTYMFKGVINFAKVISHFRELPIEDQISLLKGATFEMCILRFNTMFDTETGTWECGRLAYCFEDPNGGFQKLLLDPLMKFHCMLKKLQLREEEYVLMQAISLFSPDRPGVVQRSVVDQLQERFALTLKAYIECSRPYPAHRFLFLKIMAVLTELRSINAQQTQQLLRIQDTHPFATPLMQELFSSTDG

Regarding `CCNc1nc(NC(C)C)nc(SC)n1`, the Potency result in experiment [1], in experiment [3], in experiment [4], in experiment [5], in experiment [6] and in experiment [7] was “inactive” throughout. Also, the Potency in experiment [2] is 54.8 µM (active) and 24.3 µM (active).
As for `CCCCOC(=O)c1ccccc1C(=O)OCCCC`, the Potency entry in experiment [1], in experiment [2], in experiment [3], in experiment [4], in experiment [5] and in experiment [6] was “inactive” in each case. Also, in experiment [7], the Potency result was “inactive”.
For the compound `CCCN(CCC)c1c([N+](=O)[O-])cc(C(F)(F)F)cc1[N+](=O)[O-]`, the Potency result in experiment [1], in experiment [3], in experiment [4], in experiment [5], in experiment [6] and in experiment [7] was “inactive” in each case. For the same compound, the Potency in experiment [2] is 30.6 µM (active).
As to `CC(C)(C)C(O)(CCc1ccc(Cl)cc1)Cn1cncn1` (configuration not stated), the Potency entry in experiment [1], in experiment [4], in experiment [5] and in experiment [6] was “inactive” each time. For the same compound, the Potency in experiment [2] was 27.6 µM (active) and 9.69 µM (active); in experiment [7] it was 28.6 µM (active) and 35.6 µM (active).
Consider `CN(N=O)c1ccccc1`, for which the Potency entry in experiment [1], in experiment [2], in experiment [4], in experiment [5], in experiment [6] and in experiment [7] was “inactive” in each case.
For `COC(=O)c1ccccc1N`, the Potency entry in experiment [1], in experiment [2], in experiment [4], in experiment [5], in experiment [6] and in experiment [7] was “inactive” throughout.
`Cc1cc(Cl)ccc1O`: the Potency entry in experiment [1], in experiment [2], in experiment [4], in experiment [5] and in experiment [6] was “inactive” in each case. Further, the Potency in experiment [7] is 19.4 µM (active) and 12.6 µM (active).
Consider `C1CN2CCN1CC2`, for which the Potency result in experiment [1], in experiment [2], in experiment [4], in experiment [5], in experiment [6] and in experiment [7] was “inactive” each time.
As for `CCC(C)(CC)c1cc(NC(=O)c2c(OC)cccc2OC)on1`, the Potency result in experiment [1], in experiment [4], in experiment [6] and in experiment [7] was “inactive” each time. In addition, the Potency in experiment [2] was 4.34 µM (active) and 831 nM (active).
`CCCCCOC(=O)c1ccccc1C(=O)OCCCCC`: the Potency entry in experiment [1], in experiment [2], in experiment [4], in experiment [5], in experiment [6] and in experiment [7] was “inactive” in each case.
In the case of `CNC(=O)Oc1ccccc1OC(C)C`, the Potency entry in experiment [1], in experiment [2] and in experiment [7] was “inactive” in each case. Also, the Potency in experiment [4] is 3.18 µM (active) and 3.17 µM (active); in experiment [5], 798 nM (active) and 1.59 µM (active); in experiment [6] it was 22.5 µM (active) and 22.4 µM (active).
Regarding `COC(=O)NC(=S)Nc1ccccc1NC(=S)NC(=O)OC`, the Potency result in experiment [1], in experiment [4], in experiment [5], in experiment [6] and in experiment [7] was “inactive” throughout. In addition, the Potency in experiment [2] was 61.1 µM (active) and 48.6 µM (active).
Consider `CC(C)NC(=O)N1CC(=O)N(c2cc(Cl)cc(Cl)c2)C1=O`, for which the Potency entry in experiment [1], in experiment [4], in experiment [5], in experiment [6] and in experiment [7] was “inactive” each time. Further, in experiment [2], the Potency was 24.3 µM (active) and 54.5 µM (active).
On to `CCC[CH2][Sn]([Cl])([Cl])[Cl]`, for which the Potency entry in experiment [1], in experiment [2], in experiment [4], in experiment [5], in experiment [6] and in experiment [7] was “inactive” throughout.
Consider `CC(NC(C)(C)C)C(=O)c1cccc(Cl)c1` (configuration not stated), for which the Potency result in experiment [1] is “inactive”. Moreover, in experiment [8], the max activation was -1.59% (inactive).
`CCCCCCCCCl`: the Potency result in experiment [1], in experiment [4], in experiment [5], in experiment [6] and in experiment [7] was “inactive” in each case. Moreover, the Potency in experiment [2] was 63.1 µM (active) and inactive.
Regarding `ClCc1cccnc1`, the Potency entry in experiment [1], in experiment [2], in experiment [4], in experiment [5], in experiment [6] and in experiment [7] was “inactive” throughout.
Take `OCCN(CCO)CCO`: the Potency entry in experiment [1], in experiment [2], in experiment [4], in experiment [5], in experiment [6] and in experiment [7] was “inactive” throughout.
For the compound `CCOP(OCC)OCC`, the Potency entry in experiment [1], in experiment [2], in experiment [4], in experiment [5] and in experiment [6] was “inactive” throughout. For the same compound, the Potency in experiment [7] is 91 µM (active) and 35.6 µM (active).
On to `C#CC(C)(C)NC(=O)c1cc(Cl)cc(Cl)c1`, for which the Potency entry in experiment [1], in experiment [4], in experiment [5], in experiment [6] and in experiment [7] was “inactive” throughout. Also, in experiment [2], the Potency is 49 µM (active) and 30.6 µM (active).
As to `CCCC1COC(Cn2cncn2)(c2ccc(Cl)cc2Cl)O1` (configuration not stated), the Potency in experiment [2] was 31.2 µM (active) and 9.69 µM (active); in experiment [7], 32.3 µM (active) and 35.6 µM (active). Moreover, the Potency entry in experiment [3], in experiment [4], in experiment [5] and in experiment [6] was “inactive” each time.
Regarding `Cn1cc(-c2ccccc2)c(=O)c(-c2cccc(C(F)(F)F)c2)c1`, the Potency in experiment [2] is 29.9 µM (active) and 17.2 µM (active). For the same compound, the Potency entry in experiment [3], in experiment [4], in experiment [5] and in experiment [6] was “inactive” in each case.
Take `CCCN(CCC)N=O`: the Potency entry in experiment [1], in experiment [2], in experiment [4], in experiment [5], in experiment [6] and in experiment [7] was “inactive” in each case.
Consider `COP(N)(=O)SC` (configuration not stated), for which the Potency result in experiment [1], in experiment [2], in experiment [6] and in experiment [7] was “inactive” throughout.
For `CN(C)N=O`, the Potency entry in experiment [1], in experiment [2], in experiment [4], in experiment [5], in experiment [6] and in experiment [7] was “inactive” in each case.
On to `CCC[N+](=O)[O-]`, for which the Potency entry in experiment [1], in experiment [2], in experiment [4], in experiment [5], in experiment [6] and in experiment [7] was “inactive” in each case.
For `COC(=O)c1ccccc1C(=O)OC`, the Potency entry in experiment [1], in experiment [2], in experiment [4], in experiment [5], in experiment [6] and in experiment [7] was “inactive” throughout.
In the case of `CC(C)OC(=O)Nc1cccc(Cl)c1`, the Potency result in experiment [1], in experiment [4], in experiment [5], in experiment [6] and in experiment [7] was “inactive” throughout. For the same compound, in experiment [2], the Potency is 38 µM (active) and 48.6 µM (active).
In the case of `CCOP(=S)(OCC)SCCSCC`, the Potency entry in experiment [1], in experiment [2], in experiment [4], in experiment [5] and in experiment [6] was “inactive” each time. In addition, in experiment [7], the Potency was 20.6 µM (active) and inactive.
With `C=CCO`, the Potency entry in experiment [1], in experiment [2], in experiment [4], in experiment [5], in experiment [6] and in experiment [7] was “inactive” throughout.
For `ClCCBr`, the Potency entry in experiment [1], in experiment [2], in experiment [4], in experiment [5] and in experiment [6] was “inactive” throughout. Further, the Potency in experiment [7] was 35.5 µM (active) and inactive.
For the compound `Nc1c(Cl)c(Cl)nc(C(=O)O)c1Cl`, the Potency result in experiment [1], in experiment [4], in experiment [5], in experiment [6] and in experiment [7] was “inactive” each time. Further, the Potency in experiment [2] is 56.1 µM (active) and inactive.
Turning to `C1CC2OC2CC1C1CO1` (configuration not stated), the Potency entry in experiment [1], in experiment [2], in experiment [4], in experiment [5], in experiment [6] and in experiment [7] was “inactive” throughout.
Take `O=NN1CCCC1`: the Potency entry in experiment [1], in experiment [2], in experiment [4], in experiment [5], in experiment [6] and in experiment [7] was “inactive” throughout.
In the case of `NCC(O)c1ccc(O)cc1` (configuration not stated), the Potency entry in experiment [1], in experiment [2] and in experiment [7] was “inactive” throughout.
Regarding `CC(C)N1C(=O)c2ccccc2NS1(=O)=O`, the Potency result in experiment [1], in experiment [2], in experiment [4], in experiment [5], in experiment [6] and in experiment [7] was “inactive” throughout.
Turning to `Cc1ccc([N+](=O)[O-])cc1C`, the Potency entry in experiment [1], in experiment [2], in experiment [4], in experiment [5], in experiment [6] and in experiment [7] was “inactive” in each case.
For the compound `Cc1ccccc1O`, the Potency entry in experiment [1], in experiment [2], in experiment [4], in experiment [5], in experiment [6] and in experiment [7] was “inactive” throughout.
With `O=c1[nH]c2ccccc2c(=O)o1`, the Potency result in experiment [1], in experiment [2], in experiment [4], in experiment [5], in experiment [6] and in experiment [7] was “inactive” throughout.
As to `Cc1cc(-c2cc(C)c(N)c(C)c2)cc(C)c1N`, the Potency entry in experiment [1], in experiment [4], in experiment [5] and in experiment [6] was “inactive” throughout. Also, the Potency in experiment [2] was 54.6 µM (active) and 26.8 µM (active); in experiment [7] it was 22.5 µM (active) and 15.6 µM (active).
